# PubChem BioAssay (NCATS)
# Records with an inconclusive call do not appear. A call without a number means that no potency is given here. Unmarked numbers belong to inactive results. Activity calls are given as the source filed them. Calls follow the shape of the full dose curve.
# What was measured:
# [1] = Primary qHTS for inhibitors of SARS-S pseudo-typed particle cell entry (AID 1479145); also: nearly all actives have a fitted effect of over 45% in size; also: potency is read from the fitted curve at half-maximal effect; as to activity change, negative = inhibition: series mostly up to about 57 µM
# [2] = Primary qHTS for Vero E6 cytotoxicity: counterscreen for inhibitors of SARS-S pseudo-typed particle cell entry (AID 1479150)
# [3] = Confirmatory qHTS for activators (rescue) of SARS-CoV-2 Cytopathic Effect (CPE) (AID 1508606); also: nearly all actives have a fitted effect of over 70% in size; also: potency is read from the fitted curve at half-maximal effect
# [4] = Primary qHTS for Huh7 cytotoxicity: counterscreen for inhibitors of MERS-S pseudotyped particle cell entry (AID 1479147); also: potency is read from the fitted curve at half-maximal effect
# [5] = Confirmatory qHTS for VERO E6 Cytotoxicity Assay: Counterscreen for SARS-CoV-2 CPE Assay (AID 1508605); also: series mostly up to about 20 µM; nearly all actives have a fitted effect of over 60% in size
# [6] = Primary qHTS for inhibitors of MERS-S pseudo-typed particle cell entry (AID 1479149); also: nearly all actives have a fitted effect of over 60% in size; also: potency is read from the fitted curve at half-maximal effect; as to activity change, negative = inhibition: series mostly up to about 57 µM
smiles,measurement,setting,value
OCCN1CCN(CCCN2c3ccccc3Sc3ccc(Cl)cc32)CC1,Potency,[1],14.1 µM (active)
same,Potency,[2],inactive
same,Potency,[3],inactive
COC(=O)[C@H]1[C@H]2C[C@@H]3c4[nH]c5cc(OC)ccc5c4CCN3C[C@H]2C[C@@H](OC(=O)c2cc(OC)c(OC)c(OC)c2)[C@@H]1OC,Potency,[1],inactive
same,Potency,[4],inactive
same,Potency,[2],inactive
same,Potency,[5],inactive
same,Potency,[3],10 µM (active)
CN(C)c1ccc(O)c2c1C[C@H]1C[C@H]3[C@H](N(C)C)C(=O)C(C(N)=O)=C(O)[C@@]3(O)C(=O)C1=C2O,Potency,[4],inactive
same,Potency,[6],inactive
same,Potency,[2],inactive
COc1cc(Nc2c(C#N)cnc3cc(OCCCN4CCN(C)CC4)c(OC)cc23)c(Cl)cc1Cl,Potency,[4],28.2 µM (active)
CCC(C)(C)C(=O)O[C@H]1C[C@@H](C)C=C2C=C[C@H](C)[C@H](CC[C@@H]3C[C@@H](O)CC(=O)O3)[C@H]21,Potency,[4],inactive
same,Potency,[6],inactive
COc1ccc(-c2cc(=S)ss2)cc1,Potency,[4],inactive
same,Potency,[6],inactive
O=C(O)c1ccc(-n2nc(-c3ccccc3O)nc2-c2ccccc2O)cc1,Potency,[1],inactive
same,Potency,[2],inactive
CC(=O)N(O)CCCCCNC(=O)CCC(=O)N(O)CCCCCNC(=O)CCC(=O)N(O)CCCCCN,Potency,[1],inactive
same,Potency,[6],inactive
same,Potency,[2],inactive
N=C(N)c1ccc(OCCCCCOc2ccc(C(=N)N)cc2)cc1,Potency,[4],inactive
CC(C)C(=O)Nc1ccc([N+](=O)[O-])c(C(F)(F)F)c1,Potency,[4],inactive
same,Potency,[6],22.4 µM (active)
OCCN1C[C@H](O)[C@@H](O)[C@H](O)[C@H]1CO,Potency,[4],inactive
same,Potency,[6],inactive
same,Potency,[2],inactive
COc1cc(C(C)=O)ccc1OCCCN1CCC(c2noc3cc(F)ccc23)CC1,Potency,[1],22.4 µM (active)
same,Potency,[5],inactive
same,Potency,[3],11.2 µM (active)
COC(=O)C1=C(C)NC(C)=C(C(=O)OC(C)C)C1c1cccc2nonc12 (stereo not given),Potency,[4],inactive
same,Potency,[6],inactive
same,Potency,[2],inactive
CCCCc1oc2ccc(NS(C)(=O)=O)cc2c1C(=O)c1ccc(OCCCN(CCCC)CCCC)cc1,Potency,[1],22.4 µM (active)
same,Potency,[6],17.8 µM (active)
O=C(c1ccc(OCCN2CCCCC2)cc1)c1c(-c2ccc(O)cc2)sc2cc(O)ccc12,Potency,[1],20 µM (active)
same,Potency,[6],11.2 µM (active)
same,Potency,[2],inactive
NNc1nncc2ccccc12,Potency,[1],inactive
same,Potency,[6],inactive
CCC(=O)O[C@H]1[C@H](O[C@@H]2[C@@H](C)[C@H](O[C@H]3C[C@@](C)(OC)[C@@H](O)[C@H](C)O3)[C@@H](C)C(=O)O[C@H](CC)[C@@](C)(O)[C@H](O)[C@@H](C)C(=O)[C@H](C)C[C@@]2(C)O)O[C@H](C)C[C@@H]1N(C)C,Potency,[4],inactive
same,Potency,[6],inactive
same,Potency,[2],inactive
Nc1ccn([C@@H]2O[C@H](CO)[C@@H](O)C2(F)F)c(=O)n1,Potency,[1],0.794 µM (active)
same,Potency,[2],inactive
Cc1oncc1C(=O)Nc1ccc(C(F)(F)F)cc1,Potency,[1],inactive
same,Potency,[6],inactive
CCCCNc1ccc(C(=O)OCCOCCOCCOCCOCCOCCOCCOCCOCCOC)cc1,Potency,[1],inactive
same,Potency,[4],inactive
same,Potency,[2],inactive
CC(C)c1c(C(=O)Nc2ccccc2)c(-c2ccccc2)c(-c2ccc(F)cc2)n1CC[C@@H](O)C[C@@H](O)CC(=O)O,Potency,[4],inactive
same,Potency,[6],inactive
COC(=O)C1=C(C)NC(C)=C(C(=O)OCC(C)C)C1c1ccccc1[N+](=O)[O-] (stereo not given),Potency,[1],35.5 µM (active)
same,Potency,[2],inactive
CCN(CCO)CCCC(C)Nc1ccnc2cc(Cl)ccc12 (stereo not given),outcome,[4],inactive [at 5.34 µM]
same,"activity change, negative = inhibition",[6],3.49% [at 5.34 µM]
same,outcome,[2],inactive [at 5.34 µM]
CCOc1ccccc1OCCN[C@H](C)Cc1ccc(OC)c(S(N)(=O)=O)c1,Potency,[4],inactive
same,Potency,[6],inactive
same,Potency,[2],inactive
COC(=O)Nc1nc2ccc(C(=O)c3ccccc3)cc2[nH]1,Potency,[4],inactive
same,Potency,[6],inactive
same,Potency,[2],inactive
NC(=O)N/N=C/c1ccc([N+](=O)[O-])o1,Potency,[1],inactive
same,Potency,[6],inactive
same,Potency,[2],inactive
COc1cc2nc(N3CCN(C(=O)c4ccco4)CC3)nc(N)c2cc1OC,Potency,[4],inactive
same,Potency,[6],inactive
CC(C)C[C@H](NC(=O)[C@H](CCc1ccccc1)NC(=O)CN1CCOCC1)C(=O)N[C@@H](Cc1ccccc1)C(=O)N[C@@H](CC(C)C)C(=O)[C@@]1(C)CO1,Potency,[1],1 µM (active)
same,Potency,[6],inactive
CNCC[C@@H](Oc1ccccc1C)c1ccccc1,Potency,[1],inactive
same,Potency,[2],inactive
CC(C)C[C@H](NC(=O)[C@H](Cc1ccccc1)NC(=O)c1cnccn1)B(O)O,Potency,[1],inactive
same,Potency,[6],inactive
COC(=O)CCc1ccc(OCC(O)CNC(C)C)cc1 (stereo not given),Potency,[4],inactive
same,Potency,[6],inactive
same,Potency,[2],inactive
CCOC(=O)[C@H](CCc1ccccc1)N[C@@H](C)C(=O)N1Cc2cc(OC)c(OC)cc2C[C@H]1C(=O)O,Potency,[4],inactive
same,Potency,[6],inactive
same,Potency,[2],inactive
